Laboratory results taken from PubChem BioAssay (NCI).
This is part of a sample that, as a whole, favours compounds with a hit. Of some 83,000 tested, about 20% had one in any assay.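 How to read the values: 0–100, growth inhibition (40 = 60% inhibited); 0, no net growth; -100 to 0, cell death (-40 = 40% of starting cells died; -100 = all dead).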 Values without a mark were called inactive. The source made the active and inactive calls.

system: SN12C renal; assay: NCI-60 one-dose screen, 48 h (100 = growth as untreated, 0 = no growth, -100 = all killed); conditions: 10 µM unless noted
Procedure: Growth inhibition of the SN12C human tumor cell line is measured as a screen for anti-cancer activity. Cells are grown in 96 well plates and exposed to the test compound for 48 hours. Compounds are tested at a single concentration, which is 10^-5 M for most compounds. The reported endpoint is percent growth (GI% or GIPRCNT), where numbers from 0 - 100% represent growth inhibition, and numbers from -100% - 0 represent cell death. For example, a value of 40 represents 60% growth inhibition. A value of 0 means no net growth occurred over the course of the experiment. A value of -40 indicates 40% of cells at the beginning of the experiment died by the end of the experiment. A value of -100 means all cells are dead at the end of the experiment.
NCI-60 Human Tumor Cell Lines Screen was performed using the standard one-dose NCI protocol, which is described in more detail at https://dtp.cancer.gov/discovery_development/nci-60/default.htm.
Compounds with GIPRCNT values below 10 were considered active. Activity score was based on GIPRCNT using the following formula: […]
Score is 0 for GIPRCNT values of 100 or above, 50 for GIPRCNT values of 0, and 100 for GIPRCNT values of -100.

Q: With `NC(=O)c1cc(Cl)ccc1NC(=O)/C=C/c1ccccc1` as the compound, how does the growth read?
A: 49%

Q: For `CC(=O)Nc1ccc(S(=O)(=O)Nc2cccc(-c3nc(-c4ccc(NC(=O)c5cccnc5)cc4Cl)no3)c2)cc1`, which growth is on record?
A: 41.3%

Q: `CC1C(/C=N/Nc2ccccc2)C(C#N)(C#N)C1(C#N)C#N` (stereo not given) was tested. Which growth did it give?
A: 86.5%

Q: Which growth does the source give for `O=C(CN1CCCCC1)Nc1ccc2oc(=O)ccc2c1` here?
A: 101%

Q: Which growth does the source give for `OCC(O)c1nc2ccc3[nH]ncc3c2c2c1CCCC2` (stereo not given) here?
A: 11.8%

Q: For `COc1ccc(C2CC(c3ccc4ccccc4c3)=NN2/C=C2\SC(=S)N(NC(=O)Cc3ccccc3Nc3c(Cl)cccc3Cl)C2=O)cc1` (stereo not given), which growth is on record?
A: 31.7%

Q: `CCCCN1CCCn2c1nc1c2c(=O)n(CCC)c(=O)n1CCC` was tested. Which growth did it give?
A: 93.2%

Q: How did the growth turn out when `O=S(=O)(Nc1ccc(I)cc1F)c1ccc(-c2cnc(C3CC3)o2)cc1` was run?
A: 71.5%

Q: For `CN(CCCCCl)P(=O)(OCc1ccc([N+](=O)[O-])o1)C(F)(F)c1ccc(CC(=O)NC[C@@H](O)/C=C\[C@@H](O)[C@H](CO)Cc2ccccc2)cc1` (stereo not given in full), which growth is on record?
A: 98.8%

Q: Which growth does the source give for `COC(=O)[C@@H]1CCCN1C(=O)[C@@H]1CCCN1C(=O)[C@H](Cc1ccccc1)NC(=S)Nc1cc(C(F)(F)F)cc(C(F)(F)F)c1` here?
A: 95%

Q: For `COc1ccc(C(=O)COc2cccc(/C=C3\CSc4ccccc4C3=O)c2)cc1`, which growth is on record?
A: 29.6%

Q: How did the growth turn out when `COc1cccc(-c2nc3sccn3c2-c2ccnc(NCCNS(=O)(=O)c3ccc(F)cc3)c2)c1` was run?
A: 27.1%

Q: With `COc1ccc2cc(-c3nn(-c4ccc(C(=O)O)cc4)cc3CO)ccc2c1` as the compound, how does the growth read?
A: 106%

Q: With `Cc1cc(N2CCN(c3ccnc4cc(Cl)ccc34)CC2)nc(NC2CCCCC2)n1` as the compound, how does the growth read?
A: 47.2%

Q: How did the growth turn out when `C#CCOc1ccc2ncnc(N3CCC(NC(=O)CCl)CC3)c2c1` was run?
A: 63.6% [8.25 µM]

Q: How did the growth turn out when `CSc1nc(NCc2ccccc2)c(C#N)c(-c2cccc([N+](=O)[O-])c2)n1` was run?
A: 93.2%

Q: `Cc1ccc(/C=C2\SC(=S)N(CC(=O)NCCCN3CCOCC3)C2=O)cc1` was tested. Which growth did it give?
A: 92.1%

Q: With `CCNC(=O)Oc1ccc(/C(=C(\C)c2ccc(Cl)cc2)c2ccc(OCCN3CCCCC3)cc2)cc1` as the compound, how does the growth read?
A: 64.8%

Q: Which growth does the source give for `O=C1/C(=C/C(Cl)=C/c2ccccc2)SC(=S)N1CCc1ccc(O)cc1` here?
A: 6.85% (active)

Q: For `COc1cc(-c2nn(-c3ccc(C)cc3)cc2C(=O)O)ccc1O`, which growth is on record?
A: 99.8%

Q: For `CN(C)c1ccc(NC(=O)c2ccc(/C=C/C(=O)c3ncc[nH]3)cc2)cc1`, which growth is on record?
A: 44.9%

Q: With `C#CC(F)(F)[C@]1(O)CC[C@H]2[C@@H]3CCC4=CC(=O)CCC4=C3[C@@H](c3ccc(C4CC4)cc3)C[C@@]21C` as the compound, how does the growth read?
A: 60.3%

Q: Which growth does the source give for `COc1ccc(CCNc2nc(SC)nc(-c3cccc([N+](=O)[O-])c3)c2C#N)cc1OC` here?
A: 84%

Q: For `COc1ccc(Nc2cc(C)nc(N3CCN(c4ccnc5cc(Cl)ccc45)CC3)n2)cc1`, which growth is on record?
A: 40.9%

Q: For `CCOC(=O)c1csc(NC(=O)COc2cccc(/C=C3\CSc4ccccc4C3=O)c2)n1`, which growth is on record?
A: 74.8%

Q: How did the growth turn out when `N#Cc1nnn(-c2ccc(S(N)(=O)=O)cc2)c1NCC(=O)c1ccccc1` was run?
A: 97.1%

Q: How did the growth turn out when `N#CCCN=Nc1c(O)[nH]c2ccc([N+](=O)[O-])cc12` was run?
A: 98.7%

Q: How did the growth turn out when `CCCCn1c(-c2ccc(C(=O)O/N=C(\N)c3ccc4ccccc4c3)cc2)nc(-c2ccccc2)c1-c1ccccc1` was run?
A: 63.5%

Q: Which growth does the source give for `Cc1ccccc1COc1ccc(-c2onc(C)c2-c2ccc(Cl)cc2)cc1` here?
A: 68.3%

Q: Which growth does the source give for `Cc1oc(-c2ccc(Cl)cc2Cl)cc1C(=O)Nc1nccs1` here?
A: 78.3%

Q: How did the growth turn out when `NC(=O)c1cc(I)ccc1NC(=O)/C=C/c1ccccc1Cl` was run?
A: 40.7%

Q: `CNc1ccc(-c2cc(=O)oc3ccc(Cl)cc23)cc1` was tested. Which growth did it give?
A: 29.9%

Q: With `CSc1ccc(-c2n[nH]nc2-c2cc3ccccc3s2)cc1` as the compound, how does the growth read?
A: 59.9%

Q: For `CCN(CC)c1ccc(-c2cc(-c3cc(OC)c(OC)c(OC)c3)nc(N3CCOCC3)c2C#N)cc1`, which growth is on record?
A: 36.4%

Q: For `O=C1/C(=C(/c2ccccc2)N2CCOCC2)Cc2ccccc21`, which growth is on record?
A: -42.6% (active)

Q: For `COc1cc(/C=C/C(=O)Nc2cccnc2Nc2ccc(F)cc2)cc(OC)c1OC`, which growth is on record?
A: 109%

Q: With `C(=N/Nc1ncc(-c2cc3cc(-c4ccccc4)ccc3o2)s1)/c1cccs1` as the compound, how does the growth read?
A: 87.6%

Q: For `O=C(COc1cccc(/C=C2\COc3ccccc3C2=O)c1)Nc1nccs1`, which growth is on record?
A: 78.4%

Q: For `O=C1NC(=S)NC(=O)C1CC(=O)n1c(-c2ccccc2)nc2ccccc21`, which growth is on record?
A: 95.8%

Q: How did the growth turn out when `CC1CCNC(C)C1` (stereo not given) was run?
A: 103%
